From PubChem BioAssay (NCATS)
Results filed as inconclusive are left out. The source made the active and inactive calls. Unless noted, the call rests on the fitted dose curve.

Experiments:
[1] = qHTS for Inhibitors of the Functional Ribonucleoprotein Complex (vRNP) of Lassa (LASV) Arenavirus: LASV Primary Screen - GLuc reporter signal (AID 1347082; calls by dose curve; tested in HEK293 reporter line; further: nearly all actives have a fitted effect of over 60% in size); conditions: LASV minigenome vRNP, Gaussia luciferase reporter; series mostly up to 57.5 µM
[2] = qHTS for Inhibitors of the Functional Ribonucleoprotein Complex (vRNP) of Lassa (LASV) Arenavirus: Viability assay - alamar blue signal for LASV Primary Screen (AID 1347083; calls by dose curve; tested in HEK293 reporter line; further: nearly all actives have a fitted effect of over 80% in size); conditions: cell viability, alamar blue fluorescence (LASV minigenome counter-screen); series mostly up to 57.5 µM
[3] = qHTS for Inhibitors of the Functional Ribonucleoprotein Complex (vRNP) of Lymphocytic Choriomeningitis Arenaviruses (LCMV): Viability assay - alamar blue signal for LCMV Primary Screen (AID 1347085; calls by dose curve; tested in HEK293 reporter line; further: nearly all actives have a fitted effect of over 80% in size); conditions: alamar blue viability counter-screen, LCMV vRNP screen cells; series mostly up to 57.5 µM
[4] = biological target: Nucleoprotein (Lymphocytic choriomeningitis virus (strain Armstrong)) (UniProt P09992); test: qHTS for Inhibitors of the Functional Ribonucleoprotein Complex (vRNP) of Lymphocytic Choriomeningitis Arenaviruses (LCMV): LCMV Primary Screen - GLuc reporter signal (AID 1347086); conditions: LCMV minigenome vRNP cell assay, Gaussia luciferase reporter; series mostly up to 57.5 µM; further: nearly all actives have a fitted effect of over 70% in size
Nucleoprotein (Lymphocytic choriomeningitis virus (strain Armstrong)), sequence (P09992 whole entry, looked up): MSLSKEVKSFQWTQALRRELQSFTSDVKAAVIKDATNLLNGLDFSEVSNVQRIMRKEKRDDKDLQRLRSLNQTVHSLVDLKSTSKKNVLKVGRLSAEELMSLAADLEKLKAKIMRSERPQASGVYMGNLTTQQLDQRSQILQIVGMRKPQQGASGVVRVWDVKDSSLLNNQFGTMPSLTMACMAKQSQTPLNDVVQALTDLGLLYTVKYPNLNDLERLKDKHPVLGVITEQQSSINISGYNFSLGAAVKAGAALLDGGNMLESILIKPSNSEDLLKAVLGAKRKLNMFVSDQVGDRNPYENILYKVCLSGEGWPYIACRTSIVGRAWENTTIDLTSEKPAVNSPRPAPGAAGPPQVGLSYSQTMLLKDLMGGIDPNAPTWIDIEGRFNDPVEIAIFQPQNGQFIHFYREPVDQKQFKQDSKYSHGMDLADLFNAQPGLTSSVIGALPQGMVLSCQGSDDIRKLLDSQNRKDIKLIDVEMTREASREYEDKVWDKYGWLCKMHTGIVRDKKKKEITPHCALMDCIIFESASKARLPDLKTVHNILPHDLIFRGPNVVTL
On the % scale 0 is the no-effect control and ±100 the full control effect.

CC1(C)C=C2[C@H]3CC[C@@H]4[C@@]5(C)CCC(=O)C(C)(C)[C@@H]5CC[C@@]4(C)[C@]3(C)CC[C@@]2(C(=O)O)CC1
inactive: Potency [1] | Potency [2] | Potency [3] | Potency [4]

CC1=CC(=O)C2=C(C)C[C@@H]3OC(=O)[C@@H](C)[C@H]3C=C12
inactive: Potency [1] | Potency [2] | Potency [3] | Potency [4]

CCCCC(C)/C=C(C)/C=C(\C)C(=O)NC1=CC(O)(/C=C/C=C/C=C/C(=O)NC2=C(O)CCC2=O)C2OC2C1=O (stereo not given)
inactive: Potency [1] | Potency [2] | Potency [3] | Potency [4]

O=C1CC(c2ccc(O[C@@H]3OC(CO)[C@@H](O)C(O)C3O)cc2)Oc2cc(O)ccc21 (stereo not given in full)
inactive: Potency [1] | Potency [2] | Potency [3] | Potency [4]

CC/C=C/CCO
inactive: Potency [1] | Potency [2] | Potency [3] | Potency [4]

CN1Cc2sccc2C(c2ccc(O)c(O)c2)C1 (stereo not given)
inactive: Potency [1] | Potency [2] | Potency [3] | Potency [4]

O=C1C=C(O)c2c(O)cc(O)c(O)c2C1=O
inactive: Potency [1] | Potency [2] | Potency [3] | Potency [4]

CC(=O)OC[C@H]1O[C@@H](O[C@H]2C[C@]3(C)C(C[C@@H](O)C4C([C@]5(C)CC[C@@H](C(C)(C)O)O5)CC[C@]43C)[C@@]3(C)CC[C@H](O)C(C)(C)C23)[C@H](O[C@@H]2O[C@@H](C)[C@H](O)[C@@H](O)[C@H]2O)[C@@H](O)[C@@H]1O (stereo not given in full)
inactive: Potency [1] | Potency [2] | Potency [3] | Potency [4]

CC(C)c1onc(-c2c(Cl)cccc2Cl)c1COc1ccc(C=Cc2cccc(C(=O)O)c2)c(Cl)c1
inactive: Potency [1] | Potency [2] | Potency [3] | Potency [4]

COc1cc(=O)n(C)c2c(O)cccc12
inactive: Potency [1] | Potency [2] | Potency [3] | Potency [4]

CCCCCCCCCCCCCC[C@@H](O)[C@@H](O)[C@@H](N)CO
inactive: Potency [1] | Potency [2] | Potency [3] | Potency [4]

COc1c(Br)cc(Br)cc1C(=O)O
inactive: Potency [1] | Potency [2] | Potency [3] | Potency [4]

CCCCC[C@H](O)/C=C/C=C\C/C=C\C=C\[C@@H](O)CCCC(=O)O
inactive: activity change, negative = inhibition [1] 2.34% [at 0.757 µM] | activity change, negative = reduced viability [2] 18.4% [at 0.757 µM] | activity change, negative = lower viability [3] 2.14% [at 0.757 µM] | activity change, negative = inhibition [4] 18.8% [at 0.757 µM]

COc1ccc(C=CC(=O)Nc2ccccc2C(=O)O)cc1OC
inactive: Potency [1] | Potency [2] | Potency [3] | Potency [4]

COc1c2c(cc3oc(C)cc(=O)c13)OC(C(C)(C)OC1OC(CO)C(O)C(O)C1O)C2 (stereo not given)
inactive: Potency [1] | Potency [2] | Potency [3] | Potency [4]

NCCC[C@H](N)CC(=O)N[C@H]1CNC(=O)[C@H]([C@H]2C[C@H](O)N=C(N)N2)NC(=O)C(=CNC(N)=O)NC(=O)[C@H](CO)NC(=O)[C@H](CO)NC1=O
inactive: Potency [1] | Potency [2] | Potency [3] | Potency [4]

CN1C(=O)[C@@H]2C[C@@]3([C@@]45C[C@H]6C(=O)N(C)[C@@H](Cc7ccccc7)C(=O)N6[C@@H]4Nc4ccccc45)c4ccccc4N[C@H]3N2C(=O)[C@@H]1Cc1ccccc1
inactive: Potency [1] | Potency [2] | Potency [3] | Potency [4]

C[C@H]1O[C@@H](O[C@H]2CC[C@@]3(C)C(CC[C@]4(C)C3C=C[C@]35OC[C@@]6(CCC(C)(C)C[C@H]63)[C@@H](O)C[C@]54C)[C@]2(C)CO)[C@H](O)[C@@H](O[C@@H]2O[C@H](CO)[C@@H](O)[C@H](O)[C@H]2O)[C@H]1O (stereo not given in full)
inactive: Potency [1] | Potency [2] | Potency [3] | Potency [4]

Cn1c(-c2ccccc2)cc(=O)c2ccccc21
inactive: Potency [1] | Potency [2] | Potency [3] | Potency [4]

CC1(C)C2=CCCC(C)(C)[C@]23CC[C@H]1C3
inactive: Potency [1] | Potency [2] | Potency [3] | Potency [4]

C=C[C@@]1(C)CCC(/C(C)=C/C=C/C(C)(C)O)C[C@@H]1C(=C)C (stereo not given in full)
inactive: Potency [1] | Potency [2] | Potency [3] | Potency [4]

CC(=O)OC[C@@]12C(=O)[C@@H](O)[C@@H](C)[C@]3(C[C@@H](c4ccoc4)O[C@@H]3OC(C)=O)[C@H]1CCC[C@]21CO1
inactive: Potency [1] | Potency [2] | Potency [3] | Potency [4]

Cc1cc2c(c(CO)c1CCO)C(=O)[C@@H](C)[C@@H]2O
inactive: Potency [1] | Potency [2] | Potency [3] | Potency [4]

COc1c2c(c(CCC(=O)O)c3c1C=CC(C)(C)O3)OC(C)(C)C=C2
inactive: Potency [1] | Potency [2] | Potency [3] | Potency [4]

CC(=O)O[C@H]1C[C@@H]2CC[C@H]3[C@H]4C[C@H]([N+]5(C)CCCCC5)[C@@H](OC(C)=O)[C@@]4(C)CC[C@@H]3[C@@]2(C)C[C@H]1N1CCCCC1
inactive: Potency [1] | Potency [2] | Potency [3] | Potency [4]

O=C1c2ccccc2C(=O)c2c(O)ccc(O)c21
inactive: Potency [1] | Potency [2] | Potency [3] | Potency [4]

C[C@H]1CC[C@@H]2[C@@H](C)[C@H]3C(C[C@H]4C5CC[C@H]6C[C@@H](O)CC[C@]6(C)C5CC[C@]34C)N2C1 (stereo not given in full)
inactive: Potency [1] | Potency [2] | Potency [3] | Potency [4]

C=C1[C@@H](OC(C)=O)CC[C@]2(C)[C@@H]1C[C@@H]1C[C@H](OC(C)=O)C(C)=C([C@@H](OC(C)=O)[C@@H]2OC(C)=O)C1(C)C
inactive: Potency [1] | Potency [2] | Potency [3] | Potency [4]

CC(=O)CCC1=C(C)CCCC1(C)C
inactive: Potency [1] | Potency [2] | Potency [3] | Potency [4]

CCCCCCCCCC(=O)OCC
inactive: Potency [1] | Potency [2] | Potency [3] | Potency [4]

C=C(C)C(O)CC/C(C)=C/Cc1c(O)ccc(C(=O)/C=C/c2ccc(O)cc2)c1O (stereo not given)
inactive: Potency [1] | Potency [2] | Potency [3] | Potency [4]

CC(C)NC(=O)NC(C)C
inactive: Potency [1] | Potency [2] | Potency [3] | Potency [4]

C[C@@H](Cc1cc2c(c(C(N)=O)c1)N(CCCO)CC2)NCCOc1ccccc1OCC(F)(F)F
inactive: Potency [1] | Potency [2] | Potency [3] | Potency [4]

Nc1ncnc2c1ncn2[C@H]1O[C@H](CO)[C@@H](O)[C@@H]1O
inactive: Potency [1] | Potency [2] | Potency [3] | Potency [4]

C[C@]1(CC/C(=C/CO)CO)[C@H](CO)CC[C@@]23COC(=O)C2=CCC[C@@H]31
inactive: Potency [1] | Potency [2] | Potency [3] | Potency [4]

CC1(C)CC(=O)CC(C)(C)N1
inactive: Potency [1] | Potency [2] | Potency [3] | Potency [4]

COC(=O)[C@@]1(C)CC[C@]2(C)CC[C@@]3(C)C(=CC(=O)C4[C@@]5(C)CC[C@H](O)C(C)(C)[C@@H]5CC[C@]43C)[C@H]2C1 (stereo not given in full)
inactive: Potency [1] | Potency [2] | Potency [3] | Potency [4]

Cn1c(=O)c(-c2ccccc2)c(O)c2ccccc21
inactive: Potency [1] | Potency [2] | Potency [3] | Potency [4]

O=c1[nH]c(O)c(/C=C2\C=Nc3ccccc32)[nH]1
inactive: Potency [1] | Potency [2] | Potency [3] | Potency [4]

CC(=O)OC[C@H]1O[C@@H](Oc2cc(O)cc3oc(-c4ccc(O)cc4)cc(=O)c23)[C@H](O[C@@H]2O[C@@H](C)[C@H](O)[C@@H](O)[C@H]2O)[C@@H](O)[C@@H]1O
inactive: Potency [1] | Potency [2] | Potency [3] | Potency [4]

O=C(O)CCc1ccccc1
inactive: Potency [1] | Potency [2] | Potency [3] | Potency [4]

C/C=C1\NC(=O)[C@H](C)NC(=O)[C@@H](NC(=O)[C@H](Cc2ccc(O)cc2)NC(=O)[C@@H](NC(=O)/C(C)=C/C)C(C)C)[C@@H](C)OC(=O)[C@H](CC(C)C)NC(=O)[C@@H](CCC(=O)O)NC1=O
inactive: Potency [1] | Potency [2] | Potency [3] | Potency [4]

Cc1ccnc(N)c1
inactive: Potency [1] | Potency [2] | Potency [3] | Potency [4]

CN1C2CCC1CC(OC(=O)c1cccc(O)c1)C2 (stereo not given)
inactive: Potency [1] | Potency [2] | Potency [3] | Potency [4]

COC(=O)c1ccc2c(c1O)C(=O)c1ccccc1C2=O
inactive: Potency [1] | Potency [2] | Potency [3] | Potency [4]

CN1c2c(nc(N)[nH]c2=O)NCC1CNc1ccc(C(=O)NC(CCC(=O)O)C(=O)O)cc1 (stereo not given)
inactive: Potency [1] | Potency [2] | Potency [3] | Potency [4]

CCCC1CCC(=O)O1 (stereo not given)
inactive: Potency [1] | Potency [2] | Potency [3] | Potency [4]

CC(=O)C1CCC2C3CCC4=CC(=O)C=CC4(C)C3C(=O)CC12C (stereo not given)
inactive: Potency [1] | Potency [2] | Potency [3] | Potency [4]

C/C=C(/CC[C@@H](C)[C@H]1CC[C@H]2C3=CC[C@H]4[C@H](C)[C@@H](O)CC[C@]4(C)[C@H]3CC[C@]12C)C(C)C
inactive: Potency [1] | Potency [2] | Potency [3] | Potency [4]

CC1(C)CC[C@]2(C(=O)O)[C@H](O)C[C@]3(C)C(=CCC4[C@@]5(C)C[C@H](O)[C@H](O)[C@@](C)(CO)C5CC[C@]43C)[C@@H]2C1 (stereo not given in full)
inactive: Potency [1] | Potency [2] | Potency [3] | Potency [4]

CC1(C)CCC[C@@](C)([C@H]2CC[C@]3(C)[C@@H]2[C@H](O)CC2[C@@]4(C)CC[C@H](O)C(C)(C)[C@@H]4[C@@H](O)C[C@]23C)O1 (stereo not given in full)
inactive: Potency [1] | Potency [2] | Potency [3] | Potency [4]

OC(c1cc(C(F)(F)F)nc2c(C(F)(F)F)cccc12)C1CCCCN1 (stereo not given)
inactive: Potency [1] | Potency [2] | Potency [3] | Potency [4]

CCCCCCCCO[C@@H]1O[C@H](CO)[C@@H](O)[C@H](O)[C@H]1O
inactive: Potency [1] | Potency [2] | Potency [3] | Potency [4]

COc1ccc(CO)cc1
inactive: Potency [1] | Potency [2] | Potency [3] | Potency [4]

O=C1Nc2ccc(Cl)cc2C(C#CC2CC2)(C(F)(F)F)O1 (stereo not given)
inactive: Potency [1] | Potency [2] | Potency [3] | Potency [4]

COc1ccc(C[C@H]2c3cc(O)c(OC)cc3CC[N+]2(C)[O-])cc1O (stereo not given in full)
inactive: Potency [1] | Potency [2] | Potency [3] | Potency [4]

CC12CCC(=O)C=C1C(O)CC1C2CCC2(C)C1CCC2(O)C(=O)CO (stereo not given)
inactive: Potency [1] | Potency [2] | Potency [3] | Potency [4]

CCCCCCOC(=O)CCCCC
inactive: Potency [1] | Potency [2] | Potency [3] | Potency [4]

CC(=O)c1ccc(-c2cccs2)s1
inactive: Potency [1] | Potency [2] | Potency [3] | Potency [4]

O=CN1CCCCC1
inactive: Potency [1] | Potency [2] | Potency [3] | Potency [4]
